# Inconclusive results are not listed. Values without a mark were called inactive. The source made the active and inactive calls. Unless noted, calls come from the whole dose curve; as a rule, active = well fitted cell-killing curve with a large enough effect in the repeat runs; inconclusive = weak or mixed curves, or effect the other way; inactive = no such curve, though single readings can be large or run the other way.
# Molecular target: Glucocorticoid receptor (Homo sapiens) (UniProt P04150)
# Assay: qHTS assay to identify small molecule agonists of the glucocorticoid receptor (GR) signaling pathway (AID 720691; active = well fitted activation curve with a large enough effect in the signal ratio in the repeat runs, not every such curve was filed as active; the % refers to the signal ratio)
# Conditions: GR-bla HeLa, beta-lactamase reporter ratio, 18 h; series mostly up to 62.4 µM; activation: at the top concentration
# Procedure, shortened: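 Fluorescence intensity from LiveBLAzer B/G FRET substrate (2 h, room temperature) reports beta-lactamase expression driven by the glucocorticoid response element in GR-bla HeLa cells after 18 h compound exposure at 37 C.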
# % is set by controls: 0 for no effect and ±100 for the full control effect.
# Glucocorticoid receptor (Homo sapiens), sequence (P04150 whole entry, looked up): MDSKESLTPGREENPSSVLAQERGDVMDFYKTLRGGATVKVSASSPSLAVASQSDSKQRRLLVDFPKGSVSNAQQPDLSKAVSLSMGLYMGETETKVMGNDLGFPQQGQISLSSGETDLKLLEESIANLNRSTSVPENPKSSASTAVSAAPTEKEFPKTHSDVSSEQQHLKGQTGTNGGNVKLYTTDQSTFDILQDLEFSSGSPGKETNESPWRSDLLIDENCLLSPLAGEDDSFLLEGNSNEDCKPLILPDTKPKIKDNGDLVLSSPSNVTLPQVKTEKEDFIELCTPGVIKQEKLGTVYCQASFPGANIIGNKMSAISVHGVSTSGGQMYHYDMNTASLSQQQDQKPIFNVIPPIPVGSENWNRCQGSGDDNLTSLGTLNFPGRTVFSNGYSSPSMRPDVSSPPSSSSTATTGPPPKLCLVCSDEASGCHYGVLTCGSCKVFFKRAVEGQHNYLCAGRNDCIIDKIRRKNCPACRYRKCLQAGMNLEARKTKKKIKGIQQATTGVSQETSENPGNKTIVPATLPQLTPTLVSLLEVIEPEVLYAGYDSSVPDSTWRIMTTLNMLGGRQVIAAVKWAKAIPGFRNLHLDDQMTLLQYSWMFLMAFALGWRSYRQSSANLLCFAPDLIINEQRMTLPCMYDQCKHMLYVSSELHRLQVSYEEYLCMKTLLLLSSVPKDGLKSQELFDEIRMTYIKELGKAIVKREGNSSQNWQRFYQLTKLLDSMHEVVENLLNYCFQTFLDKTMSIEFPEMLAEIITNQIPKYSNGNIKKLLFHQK
Structure (SMILES),activation,Potency
CO[C@@]1(NC(=O)CSCC#N)C(=O)N2C(C(=O)O)=C(CSc3nnnn3C)CS[C@@H]21,0.773%,–
Nc1ccc(Oc2ccc(N)c(N)c2)cc1,11%,–
CCOc1ccc(NS(=O)(=O)c2ccc(N)cc2)nn1,-0.759%,–
Nc1cccc(S(=O)(=O)O)c1,0.99%,–
CC(CNC1CCCCC1)OC(=O)c1ccccc1 (centres undefined),0.257% [at 29.2 µM],–
C1CCOC1,-0.302% [at 79.2 µM],–
Cc1c(-c2ccccc2)oc2c(C(=O)OCCN3CCCCC3)cccc2c1=O,-0.297% [at 29.2 µM],–
CCCCC1CCC(=O)O1 (centres undefined),-1.74%,–
CCCN(CCC)C(=O)C(CCC(=O)O)NC(=O)c1ccccc1 (centres undefined),0.141%,–
CCCCCCCCCCCCCCCCOP(=O)([O-])OCC[N+](C)(C)C,-5.27%,–
COc1ccc2nc(NC(=O)Nc3ccccc3)sc2c1,-4.53%,–
CCCCOc1cc(C(=O)NCCN(CC)CC)c2ccccc2n1,-2.42% [at 29.2 µM],–
CCC/C=C/CO,0.392%,–
N#Cc1ccc(C(c2ccc(C#N)cc2)n2cncn2)cc1,–,inactive
Cc1cc(S(=O)(=O)O)c(N)cc1Cl,-2.91% [at 79.2 µM],–
O=C(O)c1cccc(Cl)c1Cl,0.492%,–
Cc1c(C(=O)NCCO)[n+](=O)c2ccccc2n1[O-],0.437%,–
CC(C)(C)c1cccc(O)c1,-0.614%,–
COc1nc(C)nc(NC(=O)NS(=O)(=O)c2ccccc2OCCCl)n1,-0.829%,–
CN1CCN(c2c(F)cc3c(=O)c(C(=O)O)cn4c3c2SCC4)CC1,0.0129%,–
CCNCCO,1.44%,–
Cc1cc2nc(N)sc2cc1C,-10.3% [at 79.2 µM],–
CN1CCN(c2c(F)cc3c(=O)c(C(=O)O)cn(CCF)c3c2F)CC1,-0.0669%,–

# Molecular target: Glucocorticoid receptor (Homo sapiens) (UniProt P04150)
# Assay: qHTS assay to identify small molecule antagonists of the glucocorticoid receptor (GR) signaling pathway (AID 720692; active = well fitted inhibition curve with a large enough effect in the signal ratio in the repeat runs, not every such curve was filed as active; the % refers to the signal ratio)
# Conditions: GR-bla HeLa, beta-lactamase FRET ratio, dexamethasone-stimulated, 18 h; series mostly up to 58.5 µM; activity change, negative = inhibition: at the top concentration
# Procedure, shortened: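 HeLa GR-bla cells; cmpd + dex 5 nM final, 18 h 37 C; LiveBLAzer B/G FRET substrate 2 h RT; fluorescence intensity read. Antagonist mode, qHTS.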
Structure (SMILES),"activity change, negative = inhibition",Potency
Cc1c(-c2ccccc2)oc2c(C(=O)OCCN3CCCCC3)cccc2c1=O,2.66% [at 27 µM],–
CCCCC1CCC(=O)O1 (centres undefined),-1.45%,–
N#Cc1ccc(C(c2ccc(C#N)cc2)n2cncn2)cc1,–,inactive
O=C(O)c1cccc(Cl)c1Cl,17.8%,–
Cc1c(C(=O)NCCO)[n+](=O)c2ccccc2n1[O-],0.0353%,–
COc1nc(C)nc(NC(=O)NS(=O)(=O)c2ccccc2OCCCl)n1,-12.4%,–
CN1CCN(c2c(F)cc3c(=O)c(C(=O)O)cn4c3c2SCC4)CC1,7.8%,–
CCNCCO,2.54%,–

# Tested on: not listed separately
# Assay: qHTS assay to identify small molecule antagonists of the glucocorticoid receptor (GR) signaling pathway - cell viability counter screen (AID 720693); note: nearly all actives have a fitted effect of over 55% in size
# Conditions: GR-bla HeLa viability, CellTiter-Glo luminescence, 18 h, with 5 nM dexamethasone present; series mostly up to 58.5 µM; viability change, negative = cytotoxic: at the top concentration
Structure (SMILES),"viability change, negative = cytotoxic",outcome
CO[C@@]1(NC(=O)CSCC#N)C(=O)N2C(C(=O)O)=C(CSc3nnnn3C)CS[C@@H]21,10.9%,–
Nc1ccc(Oc2ccc(N)c(N)c2)cc1,-5.83%,–
C=CCCC=C,-2.9% [at 78.9 µM],–
Nc1cccc(S(=O)(=O)O)c1,-4.8%,–
CC(CNC1CCCCC1)OC(=O)c1ccccc1 (centres undefined),-0.289% [at 27 µM],–
C1CCOC1,-0.16% [at 78.9 µM],–
Cc1c(-c2ccccc2)oc2c(C(=O)OCCN3CCCCC3)cccc2c1=O,3.14% [at 27 µM],–
CCCCC1CCC(=O)O1 (centres undefined),8.98%,–
CCCN(CCC)C(=O)C(CCC(=O)O)NC(=O)c1ccccc1 (centres undefined),15.7%,–
CCCCCCCCCCCCCCCCOP(=O)([O-])OCC[N+](C)(C)C,5.21%,–
COc1ccc2nc(NC(=O)Nc3ccccc3)sc2c1,-12.4%,–
O=C(O)C(=O)Cc1c[nH]c2ccccc12,9.27%,–
O=C(CC(=O)C(F)(F)F)c1ccccc1,-13% [at 78.9 µM],–
CCCCOc1cc(C(=O)NCCN(CC)CC)c2ccccc2n1,-2.88% [at 27 µM],–
Cc1ncc(CO)c(CN)c1O,-3.18%,–
CCC/C=C/CO,12.1%,–
COC(=O)C(C)O (centres undefined),17.7% [at 78.9 µM],–

Structure (SMILES),"viability change, negative = cytotoxic",outcome
CCc1nnc(NS(=O)(=O)c2ccc(N)cc2)s1,13.2%,–
N#Cc1ccc(C(c2ccc(C#N)cc2)n2cncn2)cc1,–,inactive
O=C(O)[C@@H](O)[C@H](O)[C@H](O)[C@@H](O)C(=O)O,2.87%,–
Cc1cc(S(=O)(=O)O)c(N)cc1Cl,16.3% [at 78.9 µM],–
O=C(O)c1cccc(Cl)c1Cl,-3.16%,–
Cc1c(C(=O)NCCO)[n+](=O)c2ccccc2n1[O-],1.46%,–
CC(C)(C)c1cccc(O)c1,5.74%,–
Cc1ccc(C=O)s1,1.99%,–
CC1(C)O[C@@H]2C[C@H]3[C@@H]4CCC5=CC(=O)CC[C@]5(C)[C@@]4(F)[C@@H](O)C[C@]3(C)[C@]2(C(=O)CCl)O1,-0.596% [at 27 µM],–
COc1nc(C)nc(NC(=O)NS(=O)(=O)c2ccccc2OCCCl)n1,-5.71%,–
CN1CCN(c2c(F)cc3c(=O)c(C(=O)O)cn4c3c2SCC4)CC1,-5.86%,–
CCCCc1ccc2nc(NC(=O)OC)[nH]c2c1,-28.8% [at 27 µM],–
CCNCCO,6.73%,–
CN(C)CCOc1ccccc1Cc1ccccc1,4.56%,–
Cc1cc2nc(N)sc2cc1C,6.7% [at 78.9 µM],–
CN1CCN(c2c(F)cc3c(=O)c(C(=O)O)cn(CCF)c3c2F)CC1,-7.09%,–

# — PubChem BioAssay (Tox21)
